Data reported in PubChem BioAssay (NCI).
This is part of a sample that, as a whole, favours compounds with a hit. Of some 79,000 tested, about 15% had one in any assay. Cut-off read from the data, not from the text of the source: active = growth inhibition above about 70%; inactive = the rest.

Columns and labels:
[1] = NCI Yeast Anticancer Drug Screen. Data for the rad50 strain (AID 155);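 note: 0% = growth of vehicle-only cultures of the same strain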; conditions: S. cerevisiae rad50 strain growth inhibition; at 50.0 µM; stronger effect = higher value
Summary of the method: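 Inhibition values express reduced yeast growth in compound-treated cultures relative to vehicle-treated controls.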

[2] = NCI Yeast Anticancer Drug Screen. Data for the mec2-1 strain (AID 157); conditions: S. cerevisiae mec2-1 strain, at 50.0 µM, stronger effect = higher value
Summary of the method: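 Vehicle-treated cultures served as reference for growth inhibition of compound-exposed mec2-1 yeast.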

[3] = NCI Yeast Anticancer Drug Screen. Data for the sgs1 mgt1 strain (AID 161);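 note: 0% = growth of cultures given vehicle only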; conditions: S. cerevisiae sgs1 mgt1 strain, at 50.0 µM, stronger effect = higher value
Summary of the method: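 Read-out: growth inhibition vs vehicle controls. Cells: mutant yeast strain deficient in DNA damage repair.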

[4] = NCI Yeast Anticancer Drug Screen. Data for the cln2 rad14 strain (AID 165);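 note: 0% = growth equal to vehicle treated cultures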; conditions: S. cerevisiae cln2 rad14 strain, at 50.0 µM, stronger effect = higher value
Summary of the method: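 Each compound was tested on cln2 rad14 yeast. Inhibition of growth was calculated against vehicle-exposed controls.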

[5] = NCI Yeast Anticancer Drug Screen. Data for the bub3 strain (AID 167); conditions: S. cerevisiae bub3 mutant strain, at 50.0 µM, stronger effect = higher value
Summary of the method: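 Steps: expose the mutant yeast strain to compound; grow alongside vehicle-treated cultures; measure growth; express inhibition against the vehicle cultures.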

[6] = NCI Yeast Anticancer Drug Screen. Data for the mlh1 rad18 strain (AID 175); conditions: S. cerevisiae mlh1 rad18 strain growth inhibition; at 50.0 µM; stronger effect = higher value
Summary of the method: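 Vehicle-treated cultures served as the reference for growth inhibition in a yeast strain carrying DNA damage repair alterations exposed to each compound.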

Measured: growth inhibition

CCOC(=O)c1cc2nc(NC(=O)c3ccccc3)sc2n1C
inactive: [1] 4.85% | [2] 8.3% | [3] 7.3% | [4] 10.3% | [5] 6.4% | [6] 16.8%

CC(C)CN(CC(=O)NC(=O)c1ccccc1)CC(C)C
inactive: [1] -2.1% | [2] -10.1% | [3] -12.2% | [4] -37.9% | [5] -4% | [6] -3.8%

COc1ccc2c(c1)OC(C)(C)C(c1ccccc1)=C2c1ccc2c(c1)NCCO2
inactive: [1] 1% | [2] -2.35% | [3] 11.1% | [4] -38.5% | [5] -22.6% | [6] 32.2%

CC(C)SC(C)(NC(=O)C1C(C)(C)CCC1(C)C)C(=O)O (stereo unspecified)
inactive: [1] -52.6% | [2] 1.45% | [3] -24.6% | [4] 1.5% | [5] 5.45% | [6] -49.5%

C1C[O][Ge]2([O]1)[O]CC[O]2
inactive: [1] -24.9% | [2] -4.95% | [3] -16.2% | [4] 17.1% | [5] -13.2% | [6] -5.95%

ClSC(c1ccccc1)(c1ccccc1)c1ccccc1
inactive: [1] 20.2% | [2] 8.9% | [3] 57.6% | [4] 10.6% | [5] -30.9% | [6] 33.4%

CCCCC(C(C)=O)C(=O)CC (stereo unspecified)
inactive: [1] 26.4% | [2] -25% | [3] 8.8% | [4] -23.2% | [5] -20.5% | [6] 13.1%

COc1cc2c(cc1OC)C(=O)C(C1=C(SC(=N)N)C(=O)c3cc(OC)c(OC)cc31)C2 (stereo unspecified)
inactive: [1] -7.4% | [2] -21.9% | [3] -7.75% | [4] -0.65% | [5] 2.85% | [6] -2%

CCOC(=O)c1[nH]cnc1N
inactive: [1] -17.1% | [2] 11.1% | [3] -2.55% | [4] -46.1% | [5] 1.15% | [6] -3.65%

CCOC(=O)[C@@]12[C@H](N3C(=O)c4ccccc4C3=O)C(=O)N1CCS2(=O)=O
inactive: [1] -1.9% | [2] -5.7% | [3] -29.4% | [4] -22.9% | [5] -1.5% | [6] 6.95%

O=C1CCSC(=S)N1c1ccccc1
inactive: [1] 38.2% | [2] 4.8% | [3] 23.8% | [4] -32.2% | [5] -5.4% | [6] 27.1%

CSc1ccc(NC(=O)N(Cc2ccccc2)c2ccccc2)cc1
inactive: [1] 3.75% | [2] 16.9% | [3] 11.9% | [4] -6.4% | [5] 19.2% | [6] 13.8%

CCC[N+]1=C/c2ccccc2OC(=O)/C=C\1[O-]
inactive: [1] -36.9% | [2] -11.3% | [3] -14.1% | [4] -8.95% | [5] 5.8% | [6] -1.1%

Cc1nc(N)nc(C)c1N=Nc1ccccc1Br
inactive: [1] 2% | [2] 3.75% | [3] 2.35% | [4] -42.2% | [5] 5.35% | [6] -6.25%

Cc1ccsc1/C=N/NC(N)=S
inactive: [1] 30% | [2] -7% | [3] 32.5% | [4] 5.55% | [5] 9.2% | [6] 28.7%

O=C(O)c1csc(C(=O)O)c1
inactive: [1] 8.5% | [2] -1.1% | [3] 9.05% | [4] 2.3% | [5] 12.4% | [6] 8.35%

O=C1CCC(C(=O)O)N1 (stereo unspecified)
inactive: [1] -9.2% | [2] 4.7% | [3] -20.9% | [4] 1.15% | [5] 7.7% | [6] -7.8%

CCCCB1OB(CCCC)OB(CCCC)O1
inactive: [1] -1.65% | [2] -17.8% | [3] -6.2% | [4] 5.25% | [5] 7.15% | [6] 4.25%

COc1ccc(/C=C2\N=C(c3cc(OC)c(OC)c(OC)c3)OC2=O)cc1Br
inactive: [1] -6.95% | [2] -6.7% | [3] 21.6% | [4] -0.4% | [5] 6.2% | [6] 2.1%

Nc1c(Cl)ncnc1NCCN1CCOCC1
inactive: [1] -3.85% | [2] 1.9% | [3] 1.55% | [4] -22.1% | [5] -17.5% | [6] -18.4%

c1ccc(SCCP(CCP(c2ccccc2)c2ccccc2)c2ccccc2)cc1 (stereo unspecified)
inactive: [1] 34.9% | [2] 2.6% | [3] 14.3% | [4] 22.4% | [5] 37.8% | [6] 57.1%
